Experimental data as given in the supplement of paper PMC6992640.
± gives the standard deviation of the averaged measurements.

How the values were obtained:
Assay in all cases: cell viability (% of vehicle); higher = less cytotoxic
Conditions in all cases: 10 µM; 72 h
HCI01 = tested on: HCI01 (cells of a triple-negative basal-like breast cancer xenograft)
HCI03 = tested on: HCI03 (cells of an ER-positive luminal breast cancer xenograft)
HCI09 = tested on: HCI09 (cells of a triple-negative luminal androgen receptor type breast cancer xenograft)
HCI11 = tested on: HCI11 (cells of an ER-positive luminal breast cancer xenograft)
HCI13 = tested on: HCI13 (cells of an ER-positive luminal breast cancer xenograft)
HCI16 = tested on: HCI16 (cells of a triple-negative basal-like breast cancer xenograft)
UCD52 = tested on: UCD52 (cells of a triple-negative basal-like breast cancer xenograft)
WHIM2 = tested on: WHIM2 (cells of a triple-negative basal-like breast cancer xenograft)
WHIM30 = tested on: WHIM30 (cells of a triple-negative basal-like breast cancer xenograft)
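Also: PDX cells carrying CMV promoter-driven luciferase, viability read as total photon flux per second by IVIS imaging following D-luciferin, vehicle control 0.1% DMSO.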

Row | SMILES | cell viability (HCI01) | cell viability (HCI03) | cell viability (HCI09) | cell viability (HCI11) | cell viability (HCI13) | cell viability (HCI16) | cell viability (UCD52) | cell viability (WHIM2) | cell viability (WHIM30)
1 | OC[C@@H](O)[C@@H](O)[C@H](O)[C@@H](O)CO [D-Sorbitol] | 96 ± 11 | 118 | 107 ± 21 | 91.5 | 109 ± 4.5 | 120 | 96.3 ± 8 | 103 ± 2.6 | 120 ± 21
2 | Oc1ccc(C2CNCCc3c2cc(O)c(O)c3Cl)cc1 (stereo not drawn) [Fenoldopam] | 125 ± 16 | 101 | 107 ± 8.1 | 101 | 90.4 ± 2.4 | 124 | 110.5 ± 0.48 | 96.8 ± 13 | 126 ± 9.5
3 | CCCCc1nc(Cl)c(CO)n1Cc1ccc(-c2ccccc2-c2nnn[n-]2)cc1.[K+] [Losartan Potassium (DuP 753)] | 126 ± 8.5 | 124 | 106 ± 8.5 | 79 | 82.7 ± 0.98 | 82.3 | 97.9 ± 7.8 | 87 ± 17 | 118 ± 2.1
4 | Cl.c1ccc(CC2=NCCN2)cc1 [Tolazoline HCl] | 94.2 ± 1.9 | 100 | 92 ± 13 | 91.4 | 118 ± 8.5 | 115 | 92.7 ± 2.9 | 105 ± 5.3 | 87.3 ± 5
5 | COc1ccc2c(c1OC)C(=O)OC2C1c2c(cc3c(c2OC)OCO3)CCN1C.Cl (stereo not drawn) [Noscapine HCl] | 127 ± 6.7 | 114 | 127 ± 49 | 117 | 101 ± 6.3 | 117 | 93.7 ± 5 | 111 ± 18 | 139.5 ± 0.58
6 | O=C(O)c1cccnc1 [Nicotinic Acid] | 97.2 ± 15 | 119 | 100 ± 20 | 87.3 | 112 ± 18 | 98.5 | 92.8 ± 2.8 | 84.3 ± 10 | 143.6 ± 0.45
7 | O=S(=O)([O-])CCS.[Na+] [Mesna] | 112.4 ± 0.12 | 118 | 98.4 ± 6.8 | 103 | 141 ± 28 | 97.2 | 89.3 ± 3.8 | 100 ± 13 | 106 ± 6.6
8 | Cc1cn(C2C=CC(CO)O2)c(=O)[nH]c1=O (stereo not drawn) [Stavudine (d4T)] | 112 ± 12 | 115 | 110 ± 14 | 91 | 82.13 ± 0.67 | 117 | 104 ± 11 | 95.9 ± 9.4 | 127 ± 5
9 | NS(=O)(=O)c1cc2c(cc1Cl)NC=NS2(=O)=O [Chlorothiazide] | 101 ± 4.1 | 149 | 102 ± 12 | 121 | 134 ± 16 | 90 | 93.8 ± 13 | 89.4 ± 27 | 124 ± 29
10 | OCCOc1ccc(C(=C(CCCl)c2ccccc2)c2ccccc2)cc1 [Ospemifene] | 117 ± 33 | 139 | 99.6 ± 30 | 106 | 91 ± 2.3 | 146 | 86.3 ± 1.5 | 78.5 ± 5.9 | 148 ± 10
11 | CC(c1cc2ccccc2s1)N(O)C(N)=O (stereo not drawn) [Zileuton] | 101 ± 13 | 136 | 105 ± 10 | 101 | 134 ± 24 | 128 | 112 ± 4 | 112 ± 21 | 134 ± 13
12 | CCCCOc1cc(C(=O)NCCN(CC)CC)c2ccccc2n1.Cl [Dibucaine (Cinchocaine) HCl] | 124 ± 13 | 154 | 92.3 ± 9.3 | 103 | 116 ± 5.1 | 101 | 68 ± 3.4 | 96.4 ± 5.9 | 109 ± 4.7
13 | CC(C)(C)NC(=O)C1CCC2C3CCC4NC(=O)C=CC4(C)C3CCC12C (stereo not drawn) [Finasteride] | 136 ± 20 | 115 | 103 ± 8.5 | 125 | 96.2 ± 4.9 | 99.8 | 81.1 ± 1.1 | 94 ± 1.5 | 156 ± 18
14 | CC(=O)O[C@H]1Cc2ccccc2N(C(N)=O)c2ccccc21 [Eslicarbazepine acetate] | 102 ± 12 | 116 | 111 ± 6.7 | 85.7 | 102 ± 11 | 106 | 95.5 ± 1.3 | 102 ± 27 | 94.1 ± 16
15 | O=C1c2ccccc2C(=O)C1c1ccccc1 [Phenindione] | 127 ± 33 | 142 | 104 ± 5.7 | 94.7 | 92.6 ± 26 | 114 | 104 ± 7.3 | 124 ± 13 | 159 ± 35
16 | COc1cc2c(cc1OC)CC(=O)N(CCCN(C)CC1Cc3cc(OC)c(OC)cc31)CC2.Cl (stereo not drawn) [Ivabradine HCl] | 105 ± 7.9 | 121 | 100 ± 19 | 114 | 99.3 ± 3.9 | 97.9 | 85.7 ± 11 | 93.2 ± 17 | 123 ± 5.3
17 | Cl.O=C1c2cccc3c2C(CCC3)CN1C1CN2CCC1CC2 (stereo not drawn) [Palonosetron HCl] | 86 ± 15 | 87.8 | 118 ± 38 | 94.8 | 100 ± 12 | 111 | 76.3 ± 4.4 | 82.6 ± 5.7 | 104 ± 8.2
18 | Cn1c(=O)c2[nH]cnc2n(C)c1=O [Theophylline] | 98.1 ± 19 | 123 | 94 ± 22 | 66.9 | 92.4 ± 1.1 | 117 | 103 ± 5.6 | 86.5 ± 16 | 95.8 ± 16
19 | CC(=O)OC12COC1CC(O)C1(C)C(=O)C(O)C3=C(C)C(OC(=O)C(O)C(NC(=O)OC(C)(C)C)c4ccccc4)CC(O)(C(OC(=O)c4ccccc4)C21)C3(C)C.O.O.O (stereo not drawn) [Docetaxel Trihydrate] | 106 ± 13 | 96.7 | 72.6 ± 5.4 | 86.1 | 101 ± 3.5 | 155 | 91.02 ± 0.77 | 72.3 ± 6.2 | 107 ± 5.4

Row | SMILES | cell viability (HCI01) | cell viability (HCI03) | cell viability (HCI09) | cell viability (HCI11) | cell viability (HCI13) | cell viability (HCI16) | cell viability (UCD52) | cell viability (WHIM2) | cell viability (WHIM30)
20 | COc1cc2c(cc1Cc1cccc(Cl)c1F)c(=O)c(C(=O)O)cn2C(CO)C(C)C (stereo not drawn) [Elvitegravir (GS-9137)] | 114 ± 56 | 86.7 | 41.2 ± 36 | 109 | 47.4 ± 7.1 | 124 | 77.8 ± 6.1 | 73.8 ± 7.4 | 159 ± 21
21 | C[N+](C)(CCOc1ccccc1)Cc1ccccc1.O=C(O)c1cc2ccccc2cc1[O-] [Bephenium Hydroxynaphthoate] | 121 ± 9.4 | 127 | 128 ± 23 | 125 | 103 ± 21 | 104 | 89.6 ± 12 | 112 ± 22 | 151 ± 20
22 | CC(CCC(=O)O)C1CCC2C3CCC4CC(O)CCC4(C)C3CC(O)C12C (stereo not drawn) [Deoxycholic acid] | 119 ± 25 | 143 | 107 ± 23 | 103 | 107.1 ± 0.2 | 87.1 | 112 ± 3.8 | 104 ± 19 | 91.5 ± 0.73
23 | COc1cc(C=CC(=O)CC(=O)C=Cc2ccc(O)c(OC)c2)ccc1O [Curcumin] | 94.5 ± 54 | 135 | 69.3 ± 40 | 51 | 98.4 ± 44 | 110 | 127 ± 22 | 145 ± 53 | 197 ± 9.6
24 | Clc1ccc(CCC(Cn2ccnc2)Sc2c(Cl)cccc2Cl)cc1.O=[N+]([O-])O (stereo not drawn) [Butoconazole nitrate] | 67.2 ± 44 | 99.5 | 36.7 ± 9.7 | 143 | 39.6 ± 1.4 | 186 | 74.6 ± 3.6 | 53.8 ± 16 | 190 ± 7.9
25 | CS(=O)(=O)Nc1ccc([N+](=O)[O-])cc1Oc1ccccc1 [Nimesulide] | 146 ± 23 | 117 | 80.56 ± 0.45 | 104 | 109 ± 4.1 | 144 | 81.5 ± 15 | 107 ± 13 | 92.5 ± 2.9
26 | CN1CCN(c2c(F)cc3c(=O)c(C(=O)O)cn4c3c2OCN4C)CC1 [Marbofloxacin] | 99.12 ± 0.67 | 99.3 | 69.9 ± 9 | 138 | 129 ± 17 | 114 | 136 ± 18 | 75.5 ± 2.6 | 148 ± 30
27 | CCOc1cc(C(CS(C)(=O)=O)N2C(=O)c3cccc(NC(C)=O)c3C2=O)ccc1OC (stereo not drawn) | 161 ± 13 | 149 | 112.6 ± 0.15 | 121 | 150 ± 16 | 135 | 117 ± 13 | 118 ± 7.6 | 140 ± 16
28 | Cn1c([N+](=O)[O-])cnc1COC(N)=O [Ronidazole] | 95.3 ± 20 | 134 | 94.5 ± 2.1 | 88.1 | 102 ± 13 | 108 | 91.2 ± 2.2 | 90.4 ± 19 | 102 ± 2.5
29 | CCCC(CCC)C(=O)O [Valproic acid] | 102 ± 13 | 121 | 133 ± 28 | 103 | 143 ± 3.3 | 106 | 95.8 ± 6.9 | 95.6 ± 7.5 | 83.36 ± 0.16
30 | Oc1ccc(OC2CCCCO2)cc1 (stereo not drawn) [Deoxyarbutin] | 103 ± 22 | 138 | 127 ± 11 | 112 | 84.9 ± 5.5 | 145 | 129 ± 4.3 | 132 ± 34 | 117 ± 11
31 | CO[C@H]1O[C@@H]2OC3(C)CC[C@H]4[C@H](C)CC[C@@H]([C@H]1C)[C@@]24OO3 [Artemether] | 116 ± 31 | 121 | 94.4 ± 26 | 102 | 95.8 ± 0.62 | 106 | 97.88 ± 0.13 | 97.7 ± 8.3 | 75.18 ± 0.081
32 | c1ccc2[nH]c(-c3cscn3)nc2c1 [Thiabendazole] | 148 ± 9.3 | 160 | 82.8 ± 82 | 162 | 162 ± 8.2 | 119 | 167 ± 15 | 120 ± 13 | 102.2 ± 0.2
33 | CN1C2CCCC1CC(NC(=O)c1nn(C)c3ccccc13)C2.Cl (stereo not drawn) [Granisetron HCl] | 116 ± 6.1 | 111 | 90.4 ± 1.8 | 97.6 | 96.2 ± 16 | 89.6 | 113 ± 3.7 | 88.1 ± 22 | 115 ± 16
34 | CN1CC(=O)N2[C@H](c3ccc4c(c3)OCO4)c3[nH]c4ccccc4c3C[C@@H]2C1=O [Tadalafil] | 108 ± 1.5 | 150 | 90 ± 22 | 141 | 95.7 ± 3.2 | 88.4 | 96.7 ± 12 | 112 ± 3 | 105 ± 16
35 | CN1C(C(=O)Nc2ccccn2)=C(O)c2sc(Cl)cc2S1(=O)=O [Lornoxicam] | 95.2 ± 8.9 | 111 | 84.7 ± 25 | 85.6 | 82.4 ± 9.6 | 98.4 | 86.2 ± 5.5 | 112 ± 2.6 | 99.1 ± 6.5
36 | CCC1OC(=O)C(C)C(OC2CC(C)(OC)C(O)C(C)O2)C(C)C(OC2OC(C)CC(N(C)C)C2O)C(C)(O)CC(C)C(=O)C(C)C(O)C1(C)O (stereo not drawn) [Erythromycin] | 106 ± 13 | 101 | 96.7 ± 12 | 92.7 | 77.2 ± 9.7 | 113 | 95 ± 17 | 118 ± 36 | 167.6 ± 0.38
37 | CC(NC(=O)C(O)C(C)C)C(=O)NC1C(=O)N(C)CCc2ccccc21 (stereo not drawn) | 144 ± 28 | 106 | 71.2 ± 7.3 | 119 | 102 ± 21 | 180 | 81 ± 20 | 69.98 ± 0.17 | 184 ± 11
